Compound activity (PubChem)
This is a sample that favours compounds with a hit; in the whole collection about 3.6% have one here.
mHTT CaM bind – mutant huntingtin-calmodulin interaction inhibitors – biochemical, AlphaScreen, primary screen; P42858; AlphaScreen His-mHTT/GST-CaM binding, luminescence; inhibition, % at 15 µM; actives 3.6% (n = 190,000); AID 1671202, 2021
Pf apPOL inh – Pf-apPOL inhibitors, biochemical, fluorescence; Plasmodium falciparum apicoplast DNA polymerase (apPOL); Recombinant Pf-apPOL, molecular beacon fluorescence, 1.5 h; inhibition, % at 10 µM; actives 0.25% (n = 210,000)
Hits are given with their value; - = inactive; . = no result given; ! = not active in a repeat. No stated cut-off is given here; in the data, active means inhibition above about 50%; inactive means the rest.

SMILES	mHTT CaM bind	Pf apPOL inh
COc1ccc(C(F)(F)F)cc1NC(=O)c1cc(-c2cccs2)[nH]n1	-	-
CCOCCCNC(=O)N1CC(CC)Oc2ccc(C)cc21 (stereo not drawn)	-	-
COc1cc([N+](=O)[O-])cc(C=Nc2cc(C(C)(C)C)cc(Cl)c2O)c1O	-	-
CCCCC(=O)NC(c1ccccc1)c1cc(Cl)c2cccnc2c1O (stereo not drawn)	-	-
Cc1cc(S(=O)(=O)N2CCN(S(=O)(=O)c3ccc(Cl)c(C)c3)CC2)ccc1Cl	-	-
CCC1(CC)OC(c2c([N+](=O)[O-])cc([N+](=O)[O-])cc2[N+](=O)[O-])Nc2ccccc21 (stereo not drawn)	79	-
COc1ccc([C@H]2C[C@@H](O)[C@H](n3cc(-c4ccc(F)cc4)nn3)CN2CC2CCCCC2)cc1	-	-
O=[N+]([O-])c1ccc(O)c(C=Nc2cccc3ncccc23)c1	-	-
CC1=NN(c2cccc(F)c2)C(=O)/C1=C/c1ccc(N(C)C)cc1	-	-
CSc1ccc(NC(=O)N2CCc3c(c(-c4nc(C5CC5)no4)nn3C)C2)cc1	-	-
COc1ccc(C2CC(c3cc(Cl)ccc3O)=NN2)cc1OC (stereo not drawn)	74.2	-
CC(C)CC1C(=O)N(Cc2cn(Cc3ccco3)nn2)CCS(=O)(=O)N1Cc1ccc(-c2cccc(N(C)C)c2)cc1 (stereo not drawn)	68	-
CC(=O)Nc1ccc(OCC(O)Cn2c3ccccc3c3ccccc32)cc1 (stereo not drawn)	-	-
O=C(Cn1cnc([N+](=O)[O-])n1)Nc1cc(Oc2cccc(C(F)(F)F)c2)cc([N+](=O)[O-])c1	51.0	-
COC(=O)Nc1ccc(S(=O)(=O)Nc2cc(C(C)C)c(O)c(C(C)C)c2)cc1	56.1	-
COc1ccc(Cl)cc1Nc1nc(-c2sc(N)nc2C)cs1	82	-
CC(C)(C)c1ccc(C(=O)Nc2cccc(F)c2C#N)cc1	.	-
Cc1cccc(NC(=O)N2CCC(n3cnc4ccc(F)cc4c3=O)CC2)c1	-	-
COc1ccc(-c2noc(-c3ccc(=O)n(Cc4c(F)cccc4Cl)c3)n2)cc1	-	-
Cn1c(SCC(=O)NN=Cc2cccnc2)nnc1-c1ccncc1	.	-
Cc1ccc(-n2nc3c(c2NC(=O)c2ccccc2C(F)(F)F)CSC3)cc1	-	-
Cc1ccc(S(=O)(=O)N2CC3CC(NC(=O)c4cccnc4)C2C3)cc1C (stereo not drawn)	-	-
Cc1cc([N+](=O)[O-])ccc1-c1ccc(/C=C2/NC(=O)NC2=O)o1	54.0	-
O=C(CSc1nccn1-c1cccc(Cl)c1)Nc1cc(C(F)(F)F)ccc1Cl	-	-
N#CCCN1CCN(C(=O)c2cccc(N3CCNC(c4ccccc4)C3)n2)CC1 (stereo not drawn)	-	-
SMILES	mHTT CaM bind	Pf apPOL inh
CCc1onc(C)c1C1CCCN1Cc1ccc(O)cc1 (stereo not drawn)	-	-
CCN(CC)c1ncc2c(n1)CCC(C(=O)Nc1cc(C)ccc1OC)C2 (stereo not drawn)	-	-
COCCc1noc(COC2CCN(C(=O)c3cccs3)CC2)n1	-	-
COc1ccc(/C=C2\C(=O)Nc3ccc(Br)cc32)cc1O	99	-
Cc1ccc(-n2cc3c(c2-c2ccccc2)c(=O)n(C)c(=O)n3C)c(C)c1	-	83
CCN1c2ccccc2C(=O)NC12CCN(C(=O)NCc1ccc(F)cc1)CC2	-	-
Cc1cc(C(=O)Nc2cc(C(=O)O)cc(C(=O)O)c2)ccc1[N+](=O)[O-]	-	-
Cc1cc(C(=O)N2CC(c3nc4ccccc4[nH]3)C2)no1	-	-
COc1ccccc1-n1nc(C(=O)N2CCC(Cc3ccccc3)CC2)c2ccccc2c1=O	58.0	-
CN(C)c1ccc(/C=C2\C(=O)N(c3ccccc3)N=C2c2ccccc2)cc1	56.0	-
O=C(NCc1ccc(F)cc1)N1CCC2(CC1)Nc1ccccc1-n1cccc12	56.1	-
CCC(=O)N1CCc2c(c(C(=O)NCc3ccc(Cl)cc3)nn2C)C1	81.4	-
Cc1ccc(NC(=O)N2CC3CCCN3c3ccccc32)c(Cl)c1 (stereo not drawn)	76.5	-
O=C(c1ccc(C#CC2(O)CCCCC2)cc1)N1CCN(c2ccc(F)cc2)CC1	52	-
COc1cccc(C(=O)N2CCC(c3cc(N)on3)CC2)c1OC	-	-
Cc1nc(-c2ccccc2)sc1C(=O)N1CCC(CC(=O)NC2CCCCC2)CC1	-	-
CCCCC[C@H](C)N1C[C@H](COCc2ccccc2)Oc2cc(N3CC[C@H](O)C3)ccc2S1(=O)=O	96	-
c1ccc(CCn2c(-c3ccccc3)csc2=Nc2ccccc2)cc1	-	.
CCCn1c(N2CCC(C(=O)N3CCCCC3)CC2)nc2ccccc21	-	-
Cn1cc(Br)c(C(=O)Nc2ccc(Br)cc2)n1	-	-
O=C(c1cccnc1N1CCNC(c2ccccc2)C1)N1CCC(Cc2ccccc2)CC1 (stereo not drawn)	73	-
C=CCc1c(C)nc(SCC(=O)Nc2ccc(Br)cc2)[nH]c1=O	-	-
Cc1ccccc1NC(=O)CN1C(=O)CC(c2ccccc2)=Nc2cccnc21	-	-
Cn1c(SCC(=O)c2ccccc2)nnc1-c1ccc(NC(=O)c2ccccc2Cl)cc1	-	-
O=C(Cn1ccc2ccccc21)N1CCN(c2ccc(-c3ccccn3)nn2)CC1	-	-
SMILES	mHTT CaM bind	Pf apPOL inh
Cc1ccc(Cc2c(C)nc3c(C(=O)NCCN4C(C)CCCC4C)c[nH]n3c2=O)cc1 (stereo not drawn)	-	-
COc1ccc(S(=O)(=O)Nc2ccc3c(c2)OCO3)cc1Br	-	.
O=[N+]([O-])c1ccc(/C=C/C=Nc2ccccc2O)cc1	83.0	-
COCCC1CCN(C(=O)c2ccc(OC)cc2C)CC1	-	-
C=CCOc1nc2c(c(=O)n(C)c(=O)n2C)n1C	100!	-
COc1ccc(C(CC(=O)N2CCCCC2)c2c(OC)cc(OC)c3ccc(=O)oc23)cc1 (stereo not drawn)	-	-
COc1ccc(CNC(=O)c2cc3c(n2C)CCN(Cc2cccc(F)c2)C3)cc1	-	-
Cn1c(N2CCC(C(=O)NC3CCCCCC3)CC2)cc(=O)n(C)c1=O	-	-
CCC(C)NC(=O)c1cnn2c(C)c(Cc3c(C)cc(C)cc3C)c(C)nc12 (stereo not drawn)	-	-
O=c1nc(/C=C/c2cccn2-c2ccc([N+](=O)[O-])cc2)cc(C(F)(F)F)[nH]1	-	-
C1=C(c2ccc3c(c2)c2c4n3CCNC4CCC2)CCC1 (stereo not drawn)	55	-
O=C(NCCC1=CCCCC1)Nc1ccc(OC(F)(F)F)cc1	.	-
COc1ccc(-c2nnc(NC(=O)CN3C(=O)c4ccccc4C3=O)o2)c(OC)c1	52	-
COc1ccccc1C(=O)N1CCCC1c1cc(C(C)C)no1 (stereo not drawn)	-	-
O=C(c1ccc(Cl)c(Cl)c1)N1CCN(c2ccc([N+](=O)[O-])c3cccnc23)CC1	-	-
COc1cccc(N(CC(N)=O)S(=O)(=O)c2ccc(C)cc2)c1	-	-
OC1(C#CC#CC2(O)CCCCC2)CCCCC1	82	-
Cc1c(Cl)cccc1N=Cc1nc(/C=C/c2cccc([N+](=O)[O-])c2)oc1O	-	-
COc1ccc(/C=C2\CCCC(C(=O)C(F)(F)F)=C2O)cc1	55	-
CCOc1ccccc1NC(=O)c1c(NCc2cccc(OC)c2OC)sc2c1CCC2	-	-
